# HEK293 viab: counter-screen for SNCA expression inhibitors: cell viability. HEK-293-SNCA-luc viability, GF-AFC fluorescence, 24 h. Potency, µM (highest dose often 57.1 µM), for inactives: at the top dose activity change, negative = cytotoxicity, actives largely listed as cytotoxic. actives 0.12% (n = 150,000);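 further: 0% = DMSO-treated cells and -100% = medium-only wells without cells; nearly all actives have a fitted effect of over 30% in size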
#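 HEK-293-SNCA-luc cells (1500/well) plated 24 h, then exposed 24 h to a dilution series; GF-AFC added 30 min at 37C, fluorescence 405/540 nm; normalised to medium-only and DMSO wells, Hill fit.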
# HEK cytotox: HEK 293 cell cytotoxicity | HEK 293 viability, ATP luminescence (CellTiter-Glo), 48-72 h | AID 1345083 | actives 6.6% (n = 94,000) | Potency, µM (top dose mostly 115 µM), for the others: at the top dose activity change, negative = cytotoxicity, hits mostly inhibitors; further: nearly all actives have a fitted effect of over 60% in size
#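 HEK 293 cells seeded at 250 cells/well were exposed to compound for 48 or 72 hr at 37 degree Celsius. Viability taken as ATP content by CellTiter-Glo luminescence.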
# Luciferase inh: Photinus pyralis luciferase inhibition; purified P. pyralis luciferase, luminescence, biochemical; actives 2.5% (n = 76,000); Potency, µM (highest dose often 115 µM), most hits filed as inhibitors; P08659; further: nearly all actives have a fitted effect of over 65% in size
#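 Purified 10nM P. pyralis luciferase with 10uM D-luciferin and 10uM ATP in 50mM Tris acetate pH 7.5, 10mM Mg acetate, 0.01% Tween-20, 0.05% BSA. qHTS titration; luminescence read by CCD imager.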
# 3T3 cytotox: NIH 3T3 cell cytotoxicity; NIH 3T3 viability, CellTiter-Glo ATP luminescence, 48-72 h; Potency, µM (highest dose often 96.7 µM), inactives show top-dose activity change, negative = cytotoxicity, most hits filed as inhibitors; actives 4.3% (n = 94,000); further: nearly all actives have a fitted effect of over 55% in size
#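 Cytotoxicity was measured by CellTiter-Glo ATP luminescence after 48 or 72 h compound exposure at 37 °C. Mouse NIH 3T3 fibroblasts were seeded at 400 cells/well and dosed by 23 nL pin transfer.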
# SNCA expr inh: inhibitors of alpha-synuclein (SNCA) gene expression; HEK-293 SNCA-luciferase knock-in, luminescence, 24 h; Potency, µM (titrated, usually from 57.2 µM), without a hit: at the highest dose activity change, negative = inhibition, usual class: inhibitors; actives 0.17% (n = 140,000);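 further: plate controls were DMSO cells for no effect and cell-free wells for full effect; nearly all actives have a fitted effect of over 45% in size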
# hNpr1 antagonist: blocks ANP-stimulated signaling of human Npr1 receptor; P16066; HEK293 hNpr1 GloSensor cGMP, ANP-stimulated luminescence; Potency, µM (series often up to 46.3 µM), for the others: top-dose activity change, negative = inhibition, usual class: inhibitors; actives 1.6% (n = 76,000); AID 1347048; calls by dose curve; further: nearly all actives have a fitted effect of over 60% in size
# Target sequence (P16066 whole entry, looked up): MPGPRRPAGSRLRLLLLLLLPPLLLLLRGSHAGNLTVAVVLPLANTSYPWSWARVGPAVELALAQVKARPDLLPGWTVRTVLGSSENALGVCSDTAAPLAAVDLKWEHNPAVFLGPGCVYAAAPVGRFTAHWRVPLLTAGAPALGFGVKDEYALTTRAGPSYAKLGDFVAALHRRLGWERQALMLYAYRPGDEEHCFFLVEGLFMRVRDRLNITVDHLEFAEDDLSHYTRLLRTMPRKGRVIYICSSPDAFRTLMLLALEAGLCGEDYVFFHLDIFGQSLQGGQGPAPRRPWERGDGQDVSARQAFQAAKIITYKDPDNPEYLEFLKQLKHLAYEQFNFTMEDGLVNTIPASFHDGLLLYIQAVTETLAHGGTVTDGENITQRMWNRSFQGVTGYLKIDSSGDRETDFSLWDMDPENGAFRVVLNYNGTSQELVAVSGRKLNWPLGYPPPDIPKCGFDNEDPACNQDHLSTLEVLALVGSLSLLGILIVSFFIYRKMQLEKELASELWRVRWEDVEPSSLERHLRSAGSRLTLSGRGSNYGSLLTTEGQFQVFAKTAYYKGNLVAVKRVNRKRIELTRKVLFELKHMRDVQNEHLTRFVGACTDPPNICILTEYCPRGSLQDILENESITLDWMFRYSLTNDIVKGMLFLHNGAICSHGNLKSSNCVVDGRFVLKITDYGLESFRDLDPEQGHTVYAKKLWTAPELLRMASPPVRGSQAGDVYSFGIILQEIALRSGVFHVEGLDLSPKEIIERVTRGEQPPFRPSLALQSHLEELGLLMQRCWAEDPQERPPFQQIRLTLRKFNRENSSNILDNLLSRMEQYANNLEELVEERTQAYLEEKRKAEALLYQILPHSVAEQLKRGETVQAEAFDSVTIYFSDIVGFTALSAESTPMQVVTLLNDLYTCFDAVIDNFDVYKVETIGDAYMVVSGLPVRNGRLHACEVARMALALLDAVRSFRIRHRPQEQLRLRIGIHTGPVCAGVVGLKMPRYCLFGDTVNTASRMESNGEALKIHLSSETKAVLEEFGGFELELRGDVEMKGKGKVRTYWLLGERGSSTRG
#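 HEK293 cells stably expressing human Npr1 and cGMP GloSensor pGS-40F, loaded 2 h with 2% GloSensor reagent, given compound 30 min at room temperature. Luminescence read before and 20 min after 0.1 nM hNppA.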
# * marks the source's active call; other numbers are inactive results; i = inactive; ? = inconclusive; . = not tested or not shown; ! = repeats disagree; [ ] = dose if it differs, or a comment. Sampled rows, rich in hits. Any-hit rate of the full collection: about 7.4%. Unless noted, the call rests on the fitted dose curve; in most records, active means well fitted curve in the direction sought with a large enough effect; inconclusive means small, poorly fitted or top-dose-only effect, or another doubt; inactive means no such curve, though single readings can be large; an effect the other way counts as inactive or inconclusive. Unless noted, on the % scale 0 is the no-effect control and ±100 the full control effect; potency means the concentration at half of the fitted maximal effect.
SMILES,HEK293 viab,HEK cytotox,Luciferase inh,3T3 cytotox,SNCA expr inh,hNpr1 antagonist
CCN1C(=O)Cc2ccccc2C1C(=O)NCc1cccc(F)c1 (stereo not given),-8.8%,-19.8%,i,-32.0%,-14.7%,-13.6%
COc1ccc(Cl)cc1-c1ccc2c(c1)C(=O)N1CC[C@H](N)C[C@H]1C(=O)N2,-1.2%[87.6 µM],25.1µM*,i,31.6µM*,-22.2%[87.6 µM],-15.9%[70.6 µM]
Cc1ccc2nc(C3CCCN(Cc4ccc(-c5cncnc5)cc4)C3)[nH]c(=O)c2c1 (stereo not given),3.5%,4.6%,i,4.3%,2.6%,1.7%
COc1ccc(C(=O)N2CCN(c3nccc(Nc4ccccc4OC)n3)CC2)cc1,-7.6%,39.8µM*,.,?,-19.5%,.
COc1ccc(OCc2nc(C)c(CCO)c(=O)n2CC(=O)Nc2c(C)cccc2C)cc1,-2.3%,i,i,2.2%,-8.1%,3.0%
COCCNC(=O)c1ccc(OC2CCN(C/C=C/c3ccc(F)cc3)CC2)c(Cl)c1,-8.4%,44.7µM*,i,?,?,?
Cc1ccc(S(=O)(=O)N(C)CC2CCOCC2)c(C)c1,-3.7%,-12.8%,i,-22.7%,-5.7%,-14.4%
CC(C)CCN1CCCC(COc2ccccc2C(=O)NC2CC2)C1 (stereo not given),-3.4%,-29.1%,i,?,-11.7%,-17.8%
COC(=O)CC1Oc2ccc(Cl)cc2-n2cc(-c3ccccc3)nc21 (stereo not given),4.4%,.,.,.,0.7%,.
COCCN1CCCN(C(=O)c2cccc(OC)c2)c2ccccc21,3.4%,?,i,-24.7%,3.5%,-3.1%
CCOc1ccc(C2Cn3nnc(-c4nc(C(C)(C)C)no4)c3CO2)cc1 (stereo not given),-11.3%,1.7%,i,-13.8%,21.8%,-10.0%
O=C(N[C@H]1CO[C@H]2[C@@H]1OC[C@@H]2Nc1nccc(-c2ccccc2)n1)N1CCOCC1,-7.7%[87.6 µM],-8.3%[172 µM],i,-0.4%[174 µM],-1.1%[87.6 µM],5.3%[70.6 µM]
O=C(NCC(=O)N1CCC(c2ccccc2)CC1)c1cccc(-c2ccc(C(F)(F)F)cc2)c1,-0.8%[12.5 µM],10µM*,.,?,-18.9%,.
Cc1cc(C)cc(NC(=O)Cn2c(-c3cccc(Cl)c3)nc(C)c(CCO)c2=O)c1,-8.3%,?,i,-11.7%,8.2%,4.7%
Cc1ccc(Cl)c(C(=O)N2CCC3(CC2)[C@H](O)C[C@@H]3OCCO)c1,-1.2%,-2.8%,i,i,1.7%,0.2%
FC(F)(F)c1ccc(CN2CCC3(CC(c4cccnc4)=NO3)C2)cc1 (stereo not given),-2.6%,?,.,-17.3%,-4.7%,.
CN(C)c1cccc(-c2cnc(Nc3cccc(N[S+](C)(=O)[O-])c3)c3c2CCO3)c1,?,20µM*,?,?,-21.0%[87.6 µM],?
CC1Oc2ccc(NC(=O)COc3ccccc3)cc2CN(Cc2ccccc2Cl)C1=O (stereo not given),?,25.1µM*,i,?,-5.4%,-4.7%
Cc1ccc(NC(=O)c2cc(-c3ccc[nH]3)n[nH]2)cc1,7.7%,-7.9%,3.98µM*,-14.0%,42.6%,-0.5%
Cc1ccc(Nc2ccnc(N3CCN(C(=O)c4ccccc4Cl)CC3)n2)cc1,-5.0%,39.8µM*,.,?,-17.6%,.
CC(C)C[C@H](NC(=O)[C@H](CCc1ccccc1)NC(=O)CN1CCOCC1)C(=O)N[C@@H](Cc1ccccc1)C(=O)N[C@@H](CC(C)C)C(=O)[C@@]1(C)CO1,?,.,.,.,0.121µM*!,.
O=C(Cc1ccccc1)NCC1CN(Cc2ccc3[nH]ccc3c2)CC12CN(c1ccccc1)C2 (stereo not given),-15.8%,39.8µM*,i,22.4µM*,-29.5%,-5.5%
COc1ccc(-c2cc(NCCO)nc3[nH]ccc23)cc1C(F)(F)F,3.0%,39.8µM*,i,39.8µM*,-3.2%,-15.8%
COc1ccc(-c2ccc3ncc(Nc4cccc(F)c4)n3n2)cc1OC,-0.6%[87.6 µM],63.1µM*,i,?,10.3%[87.6 µM],4.4%[70.6 µM]
Cc1nn(-c2ccccc2)c2c1C(C(C)C)N(C1CCN(C(=O)Nc3ccccc3)C1)C2=O (stereo not given),.,-11.8%,.,?,.,.
SMILES,HEK293 viab,HEK cytotox,Luciferase inh,3T3 cytotox,SNCA expr inh,hNpr1 antagonist
CC1CCN(C(=O)C[C@@H]2c3nc(NC(=O)c4ccco4)sc3C[C@@H]3[C@](C)(CO)[C@H](O)CC[C@]32C)CC1,-2.9%,-27.0%,i,?,-27.1%,1.3%
COCCNc1ncc(-c2cccc(C(C)=O)c2)c2c1OCC2,-4.7%[87.6 µM],?,?,?,-3.6%[87.6 µM],-0.3%[70.6 µM]
O=C(Nc1ccc(F)cc1)[C@@H]1C[C@@H](c2cccc(C(F)(F)F)c2)N(CC2CCOCC2)C1,-13.1%,?,i,25.1µM*,?,-18.0%
O=C(NCc1ccccc1)N1CC(c2nc(CCOCC3CCCC3)no2)C1,-0.5%,-16.0%,i,-20.4%,2.8%,-2.6%
OC1CC(c2cc(NCCSC3CCCCC3)ncn2)C1 (stereo not given),-18.6%,?,?,?,58.9%,12.6µM*
COc1ccc(-c2[nH]nc3ncc(-c4cccnc4OC)nc23)c(C)c1,5.8%[87.6 µM],100µM*,i,?,0.9%[87.6 µM],-1.7%[70.6 µM]
CC1=C[C@@H](CNS(C)(=O)=O)[C@H](C(C)C)C[C@H]1Cc1nc2ccc(Cl)cc2[nH]1,?,100µM*,i,?,?,?
O=C(Nc1ccccc1)N1CCn2c(nn(-c3ccc(F)cc3)c2=O)C1,7.6%,-1.1%,i,-25.9%,-16.5%,3.7%
COc1ccc(-c2ccc3ncc(Nc4ccccc4OC)n3n2)cn1,-21.8%[87.6 µM],?,i,?,?,-2.2%[70.6 µM]
CCNC(=O)[C@@H]1C[C@H](NC(=O)c2cccc(-c3ccc(F)cc3)c2)CN1C,1.1%,?,35.5µM*,-28.1%,119.2%,0.6%
O=C(NCc1ccccc1)c1ccccc1OC1CN(Cc2cccc(C(F)(F)F)c2)C1,?,25.1µM*,.,12.6µM*,?,.
O=C(CC1=C2CCCCC2N(Cc2ccccc2)C1=O)N1CCc2ccccc2C1 (stereo not given),-25.2%,50.1µM*,i,?,6.2%,0.2%
CC(=O)c1cccc(NC(=O)Cn2c(N3CCc4ccccc4C3)nc(C)cc2=O)c1,?,44.7µM*,i,?,?,-22.0%
COc1ccc(C(=O)NC2CCCN(c3cc(-c4ccccc4)[nH]n3)C2)cc1F (stereo not given),-18.6%,?,?,15.8µM*,-4.5%,-25.9%
CSc1ccc(-c2ccc3c(c2)C(=O)N2CCN(C(=O)CC(C)(C)C)C[C@@H]2C(=O)N3)cc1,-20.3%,35.5µM*,i,?,-21.3%,-20.4%
